The values that follow come from PubChem BioAssay (NCATS).

Unmarked numbers belong to inactive results. Records with an inconclusive call do not appear. Active and inactive are the calls of the source. The call rests on the fitted dose curve; in most records, active means well fitted curve in the direction sought with a large enough effect; inconclusive means small, poorly fitted or top-dose-only effect, or another doubt; inactive means no such curve, though single readings can be large; an effect the other way counts as inactive or inconclusive.

A short description of one assay: qHTS to identify inhibitors of the type 1 interferon - major histocompatibility complex class I in skeletal muscle: primary screen against the NCATS Pharmaceutical Collection (AID 1347407).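 Further: luminescence of HiBiT knocked into endogenous HLA-B as interferon-induced MHC class I level.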 Further: potency means the concentration at half of the fitted maximal effect. On activity change, negative = inhibition: on the % scale 0 is the no-effect control and ±100 the full control effect. Conditions: human skeletal muscle cells, IFN-b-induced MHC-I HiBiT luminescence, 24 h; series mostly up to 45.9 µM; activity change, negative = inhibition: at the top concentration. A digest of the protocol: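 HLA-B HiBiT myoblasts, dexamethasone-free growth medium + 4 ng/ml IFN-b; compounds pinned 1 h after seeding, […] from 46 uM; 24 h, 37 C, 5% CO2; lytic HiBiT detection, 10 min RT, luminescence.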
Regarding `CNCC[C@@H](Oc1ccccc1C)c1ccccc1`, the “activity change, negative = inhibition” value is -4.91%.
The same measure, in the same setting: with `CC(=O)O[C@]1(C(C)=O)CC[C@H]2[C@@H]3C[C@H](C)C4=CC(=O)CC[C@]4(C)[C@H]3CC[C@@]21C` the figure was -10%; with `CC1=C(C(=O)O)N2C(=O)[C@@H](NC(=O)[C@H](N)c3ccc(O)cc3)[C@H]2SC1`, 2.8%; with `C[C@H](CCC(=O)O)[C@H]1CC[C@H]2[C@@H]3C(=O)C[C@@H]4CC(=O)CC[C@]4(C)[C@H]3CC(=O)[C@]12C`, -1.9%.
For `CN(C)CC/C=C1/c2ccccc2COc2ccc(CC(=O)O)cc21`, the “activity change, negative = inhibition” value was 1.88%.
Still for that read-out and setting: the figure for `CCCCCCCCCCCCCCCCCC(=O)OCC(O)CO` (centres undefined) is 14.9%; for `O=C(CCCN1CCC(O)(c2ccc(Br)cc2)CC1)c1ccc(F)cc1` it is -10.3%.
On the same count and under the same terms, with `CC(=O)c1ccc2c(c1)N(CCCN1CCC(CCO)CC1)c1ccccc1S2` the figure was -12.3%.
Turning to `COc1cccc2c1C(=O)c1c(O)c3c(c(O)c1C2=O)C[C@@](O)(C(=O)CO)C[C@@H]3O[C@H]1C[C@H](N)[C@H](O)[C@H](C)O1`, the Potency is 23.6 µM (active).
For the molecule `Nc1ccn([C@@H]2O[C@H](CO)[C@@H](O)C2(F)F)c(=O)n1`, the “activity change, negative = inhibition” value is -18.3%.
As to `CCCCC(CC)CN=C(N)NC(N)=NCCCCCCN=C(N)NC(N)=NCC(CC)CCCC` (centres undefined), the Potency was 14.9 µM (active).
On the same count and under the same terms, the figure for `COc1cccc2c1C(=O)c1c(O)c3c(c(O)c1C2=O)C[C@@](O)(C(C)=O)C[C@@H]3O[C@H]1C[C@H](N)[C@H](O)[C@H](C)O1` is 3.33 µM (active).
For the molecule `CN1C(CCl)Nc2cc(Cl)c(S(N)(=O)=O)cc2S1(=O)=O` (centres undefined), the “activity change, negative = inhibition” value is 3.58%.
The same measure, in the same setting: with `CC/C(=C(/CC)c1ccc(O)cc1)c1ccc(O)cc1` the figure was -4.61%.
With `C[C@H](O)C(=O)Nc1c(I)c(C(=O)NC(CO)CO)c(I)c(C(=O)NC(CO)CO)c1I`, the “activity change, negative = inhibition” value is 12.8%.
Still for that read-out and setting: the figure for `CC1(C)O[C@@H]2C[C@H]3[C@@H]4C[C@H](F)C5=CC(=O)C=C[C@]5(C)[C@H]4[C@@H](O)C[C@]3(C)[C@]2(C(=O)CO)O1` is -16.7%; for `COC(=O)[C@@H]1CC2=CC(=O)CC[C@]2(C)[C@@]23O[C@@H]2C[C@@]2(C)[C@@H](CC[C@@]24CCC(=O)O4)[C@H]13` it is 18.7%; for `CCN(CC)CCOC(=O)C(c1ccccc1)C1CCCCC1` (centres undefined) it is -15%.
Still for that read-out and setting: with `CC(Cc1ccccc1)(NC(=O)CN)c1ccccc1` (centres undefined) the figure was 12.3%; with `O=C1OC(c2ccc(O)cc2)(c2ccc(O)cc2)c2ccccc21`, -11.5%; with `CCn1cc(C(=O)O)c(=O)c2cnc(N3CCCC3)nc21`, -17.9% [at 9.18 µM].
On to `CCCCc1nc(Cl)c(CO)n1Cc1ccc(-c2ccccc2-c2nn[nH]n2)cc1`, for which the “activity change, negative = inhibition” value is -5.89%.
Same read-out and setting: with `Cc1nc2n(c(=O)c1CCN1CCC(c3noc4cc(F)ccc34)CC1)CCC[C@H]2O` the figure was -4.11% [at 19 µM].
Regarding `NCCc1ccn[nH]1`, the “activity change, negative = inhibition” value is 16.8%.
As to `CC(=O)N(O)CCCCCNC(=O)CCC(=O)N(O)CCCCCNC(=O)CCC(=O)N(O)CCCCCN`, the “activity change, negative = inhibition” value is -24.2%.
On the same count and under the same terms, the figure for `COc1c(C)c2c(c(O)c1C/C=C(\C)CCC(=O)O)C(=O)OC2` is -16.3%.
Turning to `Clc1ccc2c(c1)CCc1cccnc1C2=C1CCNCC1`, the “activity change, negative = inhibition” value was -25.4%.

The nature of another assay: qHTS for inhibitors of adenylyl cyclases using a fission yeast platform: a pilot screen against the NCATS LOPAC library (AID 1347410).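 Further: plate controls were DMSO vehicle for no effect and DPI positive control for full effect.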 Conditions: S. pombe CHP2027, fbp1-GFP fluorescence, 18 h, yeast expressing mammalian AC9 and human GNAS; series mostly up to 57.5 µM; activity, positive = inhibition (GFP gain): at the top concentration. Summed up: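 Read-out: fbp1-GFP fluorescence by laser scanning cytometry (488 nm laser), a gain of signal when AC/cAMP-PKA signalling is inhibited. Strain CHP2027 expressing AC9, GNAS and PDE4D2; compounds at up to 57 µM; 18 h, 30C.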
For the molecule `CC(C)C[C@H]1C(=O)N2CCC[C@H]2[C@]2(O)O[C@](NC(=O)[C@@H]3C=C4c5cccc6[nH]c(Br)c(c56)C[C@H]4N(C)C3)(C(C)C)C(=O)N12`, the “activity, positive = inhibition (GFP gain)” value is -0.438%.
`C[C@]12CC[C@@H]3c4ccc(O)cc4CC[C@H]3[C@@H]1CC[C@@H]2O`: the “activity, positive = inhibition (GFP gain)” value was -0.0719%.
Consider `COc1cc2c(cc1O)CC[C@@H]1[C@@H]2CC[C@]2(C)[C@@H](O)CC[C@@H]12`, for which the “activity, positive = inhibition (GFP gain)” value is -0.007%.
Consider `CNCCC=C1c2ccccc2CCc2ccccc21`, for which the “activity, positive = inhibition (GFP gain)” value is -0.438%.
The same measure, in the same setting: with `C[C@@H]1C(=O)NC2=Nc3cccc(Cl)c3CN21` the figure was -0.438%.

The nature of another assay: qHTS to identify inhibitors of the type 1 interferon - major histocompatibility complex class I in skeletal muscle: primary screen against the NCATS Mechanism Interrogation Plate v5.0 (MIPE) Libary (AID 1347411). Further: nearly all actives have a fitted effect of over 65% in size. Further: potency means the concentration at half of the fitted maximal effect.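 On activity change, negative = inhibition: plate controls were vehicle for no effect and reference inhibitor for full effect.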 To be noted: iHSKM cells + IFN-b, HiBiT-tagged MHC-I luminescence, 24 h; series mostly up to 45.8 µM; activity change, negative = inhibition: at the top concentration. Summed up: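 Seed engineered human myoblasts (HLA-B HiBit) in medium without dexamethasone containing 4 ng/ml IFN-beta; after 1 hr add compound titrations (top 46 uM final). Incubate 24 hrs at 37 C, lyse 10 min with HiBiT reagent, read luminescence.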
Take `CC(=O)OCC(=O)[C@@]12OC(C)(C)O[C@@H]1C[C@H]1[C@@H]3C[C@H](F)C4=CC(=O)C=C[C@]4(C)[C@@]3(F)[C@@H](O)C[C@@]12C`: the “activity change, negative = inhibition” value is -18.9%.
Same read-out and setting: with `CC(=O)O[C@]1(C(C)=O)CC[C@H]2[C@@H]3C[C@H](C)C4=CC(=O)CC[C@]4(C)[C@H]3CC[C@@]21C` the figure was -29.5%; with `CN(C)CC/C=C1/c2ccccc2COc2ccc(CC(=O)O)cc21`, 6.42%.
On to `COc1cccc2c1C(=O)c1c(O)c3c(c(O)c1C2=O)C[C@@](O)(C(=O)CO)C[C@@H]3O[C@H]1C[C@H](N)[C@H](O)[C@H](C)O1`, for which the Potency is 0.829 µM (active).
Turning to `Nc1ccn([C@@H]2O[C@H](CO)[C@@H](O)C2(F)F)c(=O)n1`, the “activity change, negative = inhibition” value is 1.46%.
`CC/C(=C(/CC)c1ccc(O)cc1)c1ccc(O)cc1`: the “activity change, negative = inhibition” value was -6.6%.
Still for that read-out and setting: with `CC1(C)O[C@@H]2C[C@H]3[C@@H]4C[C@H](F)C5=CC(=O)C=C[C@]5(C)[C@H]4[C@@H](O)C[C@]3(C)[C@]2(C(=O)CO)O1` the figure was -16.2%; with `COC(=O)[C@@H]1CC2=CC(=O)CC[C@]2(C)[C@@]23O[C@@H]2C[C@@]2(C)[C@@H](CC[C@@]24CCC(=O)O4)[C@H]13`, -0.856%; with `C[C@]12C=CC(=O)C=C1CC[C@@H]1[C@@H]2[C@@H](O)C[C@@]2(C)[C@H]1CC[C@]2(O)C(=O)CO`, -4.46%.
The same measure, in the same setting: with `CC(=O)OCC(=O)[C@@]12N=C(C)O[C@@H]1C[C@H]1[C@@H]3CCC4=CC(=O)C=C[C@]4(C)[C@H]3[C@@H](O)C[C@@]12C` the figure was -19.9%; with `CC(=O)N(O)CCCCCNC(=O)CCC(=O)N(O)CCCCCNC(=O)CCC(=O)N(O)CCCCCN`, 12.9%.
Still for that read-out and setting: the figure for `COc1c(C)c2c(c(O)c1C/C=C(\C)CCC(=O)O)C(=O)OC2` is -22.1%.
